The list is not random: actives were taken first. Their share in the collection is about 1.2%.
PrP 5UTR inh = inhibition of PrP 5' UTR reporter expression. cell-based PrP 5' UTR mRNA reporter, plate reader. inhibition, % (concentration not given with the values). 340,000 compounds, 0.35% hits. AID 488862, 2010; in the data active means inhibition above about 52%
PriA SSB inh = inhibitors of Klebsiella pneumoniae PriA binding to SSB C-terminal tail, primary screen, biochemical, AlphaScreen | AID 1272365, 2023 | inhibition, % at 33 µM | AlphaScreen SSBct-PriA binding, biotinylated peptide | PriA–SSB C-terminal tail interaction (Klebsiella pneumoniae) | 430,000 compounds, 0.6% hits; in the data active means inhibition mostly above about 37%, no sharp cut-off; inactive means mostly below about 20%
UGM FP inh = M. tuberculosis UGM enzyme inhibitors, primary screen, biochemical, fluorescence polarization, single point; purified UGM, fluorescence polarization probe displacement; inhibition, % at 10 µM; AID 504406, 2011; 320,000 compounds, 0.06% hits; in the data active means inhibition above about 10%, passing the limit was not always enough
Rv3671c protease = Rv3671c serine protease inhibitors, primary screen, biochemical, fluorescence polarization, M. tuberculosis H37Rv. 320,000 compounds, 0.048% hits. inhibition, % at 5.96 µM. P9WHR9. AID 2606, 2010; in the data active means inhibition above about 38%;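 further: extracellular domain of Rv3671c used as enzyme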
PrPC TRFRET = inhibitors of human cell surface prion protein PrPC, primary screen, cell-based, TR-FRET; Major prion protein (Homo sapiens), P04156; TR-FRET read-out; inhibition, % at 13.8 µM; 370,000 compounds, 0.43% hits; in the data active means inhibition above about 24%
FadD28 FP inh = inhibitors of FadD28 bisubstrate probe binding, primary screen, biochemical, fluorescence polarization, single point. Mycobacterium tuberculosis FadD28 fatty-acid-AMP ligase. inhibition, % at 12.5 µM. 360,000 compounds, 0.22% hits; in the data active means inhibition above about 8.5%, passing the limit was not always enough
PrPC TRFRET cf = confirmation of inhibitors of cell surface human prion protein, confirmation, cell-based, TR-FRET; inhibition, % at 13.8 µM; cell surface PrPC level; AID 743200, 2013; shares compounds with PrPC TRFRET; 1,500 compounds, 65% hits; in the data active means inhibition above about 25%
LD9 tox = cytotoxicity in LD9 cells, cytotoxicity control for cell surface PrPc inhibitor project, cell-based, luminescence, high throughput | shares compounds with PrPC TRFRET | luminescence viability | inhibition, % at 13.8 µM | 1,500 compounds, 29% hits; in the data active means inhibition above about 9.5%
Of the large screens only hits and unclear results are named; the others gave an inactive call (follow-up assays come after a bar, where shown).

Cc1cc(NC(=O)CCC(=O)N(c2ccccc2)C(C(=O)NC2CCCC2)c2cccs2)no1 (centres undefined)	PrPC TRFRET 63 | PrPC TRFRET cf 59 | LD9 tox inactive
O=C(Nc1cccc(C(F)(F)F)c1)c1cccc2c(-c3cccnc3)coc12	none (no result: PrP 5UTR inh, PriA SSB inh, UGM FP inh, Rv3671c protease, PrPC TRFRET)
Cc1ccccc1C(=O)NNc1ccc(-c2csnn2)cc1	PrPC TRFRET 25 | PrPC TRFRET cf inactive | LD9 tox inactive
CCCC(=O)NC(c1ccc(C(C)C)cc1)c1ccc2cccnc2c1O (centres undefined)	none
O=C(C1=C(O)C(=O)N(CCN2CCOCC2)C1c1cccc(Br)c1)c1cc2ccccc2o1 (centres undefined)	PrPC TRFRET 75 | PrPC TRFRET cf 130 | LD9 tox inactive
CCCOP(=O)(OCCC)c1nc(-c2ccccc2)oc1NCc1ccccc1	PrPC TRFRET 28 | PrPC TRFRET cf inactive | LD9 tox inactive
O=C(NCc1ccc(C(F)(F)F)cc1)C12CN(Cc3ccccc3)CC1C(c1cccc([N+](=O)[O-])c1)=NO2 (centres undefined)	none
Oc1ccccc1N=N/C(=N/Nc1ccccc1O)c1ccccc1	none
Cc1cc2ccccc2n1CCNC(=O)Cc1cccc2ccccc12	PrPC TRFRET 41 | PrPC TRFRET cf inactive | LD9 tox inactive
Cc1cc2ccccc2n1CCNC(=O)COc1ccccc1	PriA SSB inh 49, PrPC TRFRET 42 | PrPC TRFRET cf 37 | LD9 tox inactive
Cc1cc2cc(CNS(=O)(=O)c3ccccc3)ccc2n1C	PrPC TRFRET 35 | PrPC TRFRET cf 29 | LD9 tox inactive
COc1cc(NC(=O)c2cccc3c(-c4cccnc4)coc23)cc(OC)c1OC	PrPC TRFRET 30 (no result: PrP 5UTR inh, PriA SSB inh, UGM FP inh, Rv3671c protease) | PrPC TRFRET cf 25 | LD9 tox 43
CC(C)(C)NC(=O)NCC#CCN1CCCC1	none (no result: PrP 5UTR inh, UGM FP inh, Rv3671c protease, PrPC TRFRET, FadD28 FP inh)
C#CC(C)(CC)OCC(O)CN1CCC(C(=O)OCC)CC1 (centres undefined)	none (no result: PrP 5UTR inh, UGM FP inh, Rv3671c protease, PrPC TRFRET, FadD28 FP inh)
Cc1noc(C)c1C(=O)N1CCN(c2ccc(-c3noc(C(C)C)n3)cn2)CC1	none (no result: PrP 5UTR inh, UGM FP inh, Rv3671c protease, PrPC TRFRET, FadD28 FP inh)
O=C(CSc1nc2ccccc2[nH]1)c1ccc(OC(F)F)cc1OC(F)F	none (no result: PrP 5UTR inh, UGM FP inh, Rv3671c protease, PrPC TRFRET, FadD28 FP inh)
CS(=O)(=O)c1cccc(-c2nnc(NC(=O)c3ccc([N+](=O)[O-])cc3)o2)c1	none (no result: PrP 5UTR inh, UGM FP inh, Rv3671c protease, PrPC TRFRET, FadD28 FP inh)
Cc1cc2ccccc2n1CCNC(=O)C(C)(C)C	PrPC TRFRET 39 | PrPC TRFRET cf inactive | LD9 tox inactive
Cc1cc(SCC(=O)NC2CCCC2)nc2ccccc12	PrPC TRFRET 28 | PrPC TRFRET cf 39 | LD9 tox inactive
CS(=O)(=O)c1cccc(C(=O)Nc2sccc2C#N)c1	none (no result: PrP 5UTR inh, UGM FP inh, Rv3671c protease, PrPC TRFRET, FadD28 FP inh)
CCc1ccccc1NC(=O)Cn1cnc2c(-c3ccc(F)cc3)nsc2c1=O	none (no result: PrP 5UTR inh, UGM FP inh, Rv3671c protease, PrPC TRFRET, FadD28 FP inh)
COc1ccc(Cl)cc1C(=O)Nc1cnc(-n2ccnc2C)nc1	none (no result: PrP 5UTR inh, UGM FP inh, Rv3671c protease, PrPC TRFRET, FadD28 FP inh)
Cc1c(O)ccc2c(CN3CCCCC3)cc(=O)oc12	none (no result: PrP 5UTR inh, UGM FP inh, Rv3671c protease, PrPC TRFRET, FadD28 FP inh)
COc1ccc(NC(=O)c2cc(-c3cc(Cl)ccc3OC)n[nH]2)c(OC)c1	PrPC TRFRET 28 (no result: PrP 5UTR inh, PriA SSB inh, UGM FP inh, Rv3671c protease) | PrPC TRFRET cf inactive | LD9 tox inactive
CCCCCCCCn1c2c(c(=N)c3ccccc31)CCC2	PrPC TRFRET 29 (no result: UGM FP inh, Rv3671c protease) | PrPC TRFRET cf 44 | LD9 tox 38
N#Cc1cccnc1N1CCC(CNS(=O)(=O)Cc2cccc(F)c2)CC1	none (no result: PrP 5UTR inh, UGM FP inh, Rv3671c protease, PrPC TRFRET, FadD28 FP inh)
Cn1nc(C(F)(F)F)c(/C=N/OC(=O)c2ccccc2Cl)c1SCc1ccccc1Cl	PrPC TRFRET 70 (no result: PriA SSB inh) | PrPC TRFRET cf 82 | LD9 tox inactive
O=C1COc2cc(O)ccc21	PrPC TRFRET 28 (no result: UGM FP inh, Rv3671c protease) | PrPC TRFRET cf inactive | LD9 tox inactive
Cc1ccccc1CSc1nnc(-c2ccccn2)n1C	none (no result: PrP 5UTR inh)
Cc1cc(NC(=O)CCC(=O)N(c2ccccc2)C(C(=O)NC2CCCC2)c2ccccc2)no1 (centres undefined)	PrPC TRFRET 35 | PrPC TRFRET cf 52 | LD9 tox inactive
Cc1ccc2c(c1)c(=O)c(C(=O)c1ccccc1)cn2CC(=O)Nc1ccc(C(C)C)cc1	none (no result: PrP 5UTR inh, UGM FP inh, Rv3671c protease, PrPC TRFRET, FadD28 FP inh)
Cc1cc(Br)c(OCc2ccc(C(=O)N/N=C/c3ccc[nH]3)cc2)c(Br)c1	PrPC TRFRET 26 (no result: PriA SSB inh) | PrPC TRFRET cf 52 | LD9 tox 65
CC1Cc2ccc(-c3cc(CNC(=O)CCS(=O)(=O)c4ccccc4)no3)cc2O1 (centres undefined)	none (no result: PrP 5UTR inh, UGM FP inh, Rv3671c protease, PrPC TRFRET, FadD28 FP inh)
Cc1nn(-c2ccccc2)c(C)c1/C=N/NC(=O)c1cc(-c2ccc(Br)s2)[nH]n1	none (no result: PriA SSB inh)
COc1ccccc1CC(=O)NCc1sc(-c2ccccc2F)nc1C	none (no result: PrP 5UTR inh, UGM FP inh, Rv3671c protease, PrPC TRFRET, FadD28 FP inh)
CCOc1cccc2sc(N(CCN(CC)CC)C(=O)c3ccc(S(=O)(=O)N(C)c4ccccc4)cc3)nc12	none (no result: PrP 5UTR inh, UGM FP inh, Rv3671c protease, PrPC TRFRET, FadD28 FP inh)
C[C@@H]1C[C@@H]2OC(=O)[C@]3(C)[C@H]2[C@@H](OC3(C)O)[C@]2(C)C(=O)C=C[C@H]12 (some centres undefined)	none
O=C(NCc1ccccc1Cl)NC1CC(=O)N(c2ccc3c(c2)OCCO3)C1 (centres undefined)	none (no result: PrP 5UTR inh, UGM FP inh, Rv3671c protease, PrPC TRFRET, FadD28 FP inh)
COc1ccc(OC)c2sc(NC(=O)c3ccc(Cl)cc3Cl)nc12	none (no result: PrP 5UTR inh, UGM FP inh, Rv3671c protease, PrPC TRFRET, FadD28 FP inh)
COc1cc2cc(Br)cc(Br)c2nc1C	PrPC TRFRET 63 | PrPC TRFRET cf 89 | LD9 tox inactive
Cc1sc2ncnc(Sc3ccccc3C(=O)Nc3ccc(Br)cc3)c2c1C	PrPC TRFRET 25 | PrPC TRFRET cf 31 | LD9 tox inactive
CNC(=O)c1cc(Cl)c(OC)c(OC)c1	none
O=C(c1cc([N+](=O)[O-])ccc1Cl)N1CCN(c2ccccc2)CC1	none
CCCC(=O)NC(c1ccccc1Cl)c1ccc2cccnc2c1O (centres undefined)	PrPC TRFRET 27 | PrPC TRFRET cf 28 | LD9 tox 34
COc1ccc(S(=O)(=O)NCc2ccc3c(c2)cc(C)n3C)cc1	PrPC TRFRET 38 | PrPC TRFRET cf 41 | LD9 tox inactive
COP(=O)(OC)c1nc(-c2ccccc2)oc1NCc1ccccc1	none
C=CCSc1nc(N)c(C#N)c(-c2ccccc2)c1C#N	PrPC TRFRET 51 | PrPC TRFRET cf inactive | LD9 tox inactive
S=c1nc[nH]c2c1cnn2-c1ccccc1	PrPC TRFRET 36 | PrPC TRFRET cf 43 | LD9 tox inactive
O=C1NCCN1C(=O)NCc1cccnc1-c1cccs1	none (no result: PrP 5UTR inh, UGM FP inh, Rv3671c protease, PrPC TRFRET, FadD28 FP inh)
Cc1ccc(S(=O)(=O)Nc2ccccc2N(C)S(=O)(=O)c2ccc(C)cc2)cc1	PrPC TRFRET 26 | PrPC TRFRET cf inactive | LD9 tox 9.7
Cc1cc2ccccc2n1CCNC(=O)c1ccc(S(=O)(=O)N2CCOCC2)cc1	PrPC TRFRET 27 | PrPC TRFRET cf inactive | LD9 tox inactive

Screening results (PubChem)
